Data reported in PubChem BioAssay (Tox21).
Results filed as inconclusive are left out. The source made the active and inactive calls. Unless noted, calls follow the shape of the full dose curve.

Assays:
[1] = Nuclear factor erythroid 2-related factor 2/antioxidant responsive element (Nrf2/ARE) small molecule agonists: qHTS cell viability counter screen in human keratinocytes (AID 1919968; active = well fitted curve in the direction sought with a large enough effect in the repeat runs; an effect the other way counts as inactive or inconclusive; also: nearly all actives have a fitted effect of over 55% in size)
Outline: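 In human HaCaT keratinocytes stably expressing an ARE-driven luciferase, compound exposure lasted 23 h at 37 C under 5% CO2. Viable cells are quantified with a protease-based fluorogenic reagent (CellTiter-Fluor) read 1 h after addition.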

[2] = Nuclear factor erythroid 2-related factor 2/antioxidant responsive element (Nrf2/ARE) small molecule agonists: luciferase reporter gene qHTS assay in human keratinocytes (AID 1919969); also: nearly all actives have a fitted effect of over 35% in size
[3] = target: Gonadotropin-releasing hormone receptor (Homo sapiens) (UniProt P30968); test: Human gonadotropin-releasing hormone receptor (GnRHR) small molecule agonists, calcium flux assay in GnRHR-HEK293 cells (AID 1920063); also: nearly all actives have a fitted effect of over 35% in size
Outline: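 Intracellular calcium rise is the read-out: engineered human GnRHR HEK293 cells, dye-loaded, are exposed to DMSO-dissolved compounds and fluorescence at Ex/Em 480/540 is tracked for 3 min.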

[4] = target: KiSS-1 receptor (Homo sapiens) (UniProt Q969F8); test: Human kisspeptin (KISS1R) small molecule agonists, calcium flux assay in KISS1R-HEK293 cells (AID 1920064; active = well fitted curve in the direction sought with a large enough effect in the repeat runs; an effect the other way counts as inactive or inconclusive)
Outline: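 Concentration-response testing used 15 concentrations in triplicate on human KISS1R-expressing HEK293 cells. Calcium-dependent fluorescence (Ex/Em 480/540) was followed kinetically for 3 min after compound transfer.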

[5] = G protein-coupled receptor (GPCR) small molecule agonists, calcium flux assay: HEK293 wild type cell line counter screen (AID 1920065)
Outline: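 Fluorescence intensity signals activation. After overnight (18 h) culture and a 1 h calcium dye load at 37 C, compounds are added by pin tool and the plate read at 480/540 nm for 3 min in 1 s steps.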

[6] = p53 small molecule agonists, cell-based qHTS assay with human liver microsomes (AID 1963577);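 also: p53 response element beta-lactamase reporter cells with liver microsomes plus NADPH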
Outline: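 p53RE-bla cells; 5 h settle, 37 C/5% CO2; cpd + HLM 0.5 mg/mL + NADPH 0.5 mg/mL (final); 16 h 37 C; LiveBLAzer 2 h RT dark; fluorescence readout.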

[7] = p53 small molecule agonists, cell-based qHTS assay with rat liver microsomes (AID 1963578)
Outline: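 Rat liver microsome activation: microsomes 0.5 mg/mL, NADPH 0.5 mg/mL final; p53RE-bla cells, 16 h 37 C; LiveBLAzer readout, 2 h RT dark.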

[8] = p53 small molecule agonists, cell-based qHTS assay with human liver microsomes: qHTS cell viability counter screen (AID 1963579); also: nearly all actives have a fitted effect of over 45% in size
Outline: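 Luminescent CellTiter-Glo read-out, 30 min at room temperature, gauged cytotoxicity in p53RE-bla cells exposed 16 h at 37 C to DMSO-dissolved compounds with metabolic activation by human liver microsomes and NADPH, each 0.5 mg/mL final.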

[9] = p53 small molecule agonists, cell-based qHTS assay with rat liver microsomes: qHTS cell viability counter screen (AID 1963580); also: nearly all actives have a fitted effect of over 45% in size
Outline: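 After the beta-lactamase ratio was read, CellTiter-Glo was added to the same wells and luminescence measured at 30 min; cells had been treated 16 h at 37 C with compounds, rat liver microsomes and NADPH (0.5 mg/mL final each).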

[10] = p53 small molecule agonists, cell-based qHTS assay: qHTS cell viability counter screen (AID 1963581); also: nearly all actives have a fitted effect of over 45% in size
Outline: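 Luminescence from CellTiter-Glo, reflecting ATP content, serves as the cytotoxicity measure; it is taken after the 2 h reporter substrate step in HCT-116 p53RE-bla cells dosed for 16 h at 37 C.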

[11] = p53 small molecule agonists, cell-based qHTS assay (AID 1963582; active = well fitted activation curve with a large enough effect in the signal ratio in the repeat runs, not every such curve was filed as active; the % refers to the signal ratio)
Outline: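 After plating, p53RE-bla cells sat 5 h in the incubator; compounds or DMSO vehicle were pinned in; a 16 h incubation at 37 C followed; FRET substrate was added and, 2 h later at RT, fluorescence was measured.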

[12] = target: 5-hydroxytryptamine receptor 2A (Homo sapiens) (UniProt P28223); test: 5-hydroxytryptamine receptor 2A (HTR2A) small molecule antagonists, cell-based qHTS assay (AID 1963586); also: nearly all actives have a fitted effect of over 45% in size
Outline: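 CHO cells stably expressing human HTR2A were plated for 18 h at 37 C, then loaded with calcium dye for 1 h. Compounds were preincubated 5 min at room temperature before DOI (4 nM solution) was added. Kinetic fluorescence was read for 3 min.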

[13] = target: 5-hydroxytryptamine receptor 2A (Homo sapiens) (UniProt P28223); test: 5-hydroxytryptamine receptor 2A (HTR2A) small molecule agonists, cell-based qHTS assay (AID 1963587); also: nearly all actives have a fitted effect of over 30% in size
Outline: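 CHO cells stably expressing human HTR2A, plated 18 h, loaded with calcium dye 1 h at 37 C. Agonist mode: compounds added and intracellular calcium fluorescence recorded kinetically for 2 min at 1 sec intervals.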

[14] = target: Muscarinic acetylcholine receptor M1 (Homo sapiens) (UniProt P11229); test: Cholinergic receptor muscarinic 1 (CHRM1) small molecule antagonists, cell-based qHTS assay (AID 1963588); also: nearly all actives have a fitted effect of over 40% in size
Outline: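 Compounds were tested at 15 concentrations in three independent runs. Dye-loaded CHRM1-CHO cells were exposed 5 min at room temperature before stimulation by acetylcholine added at 50nM. Intracellular calcium was read kinetically on FDSS for 3 min.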

[15] = target: Muscarinic acetylcholine receptor M1 (Homo sapiens) (UniProt P11229); test: Cholinergic receptor muscarinic 1 (CHRM1) small molecule agonists, cell-based qHTS assay (AID 1963589); also: nearly all actives have a fitted effect of over 35% in size
Outline: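 Fluorescent calcium dye reports M1 activation in stably transfected CHO cells. Compounds, 15 concentrations, added after 1 h dye loading at 37 C; kinetic reading at 1 sec intervals.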

[16] = cAMP Responsive Elements (CRE) small molecule antagonists, cell-based qHTS assay (AID 1963591; active = well fitted inhibition curve with a large enough effect in the signal ratio in the repeat runs, not every such curve was filed as active; the % refers to the signal ratio)
Outline: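 Stimulation used NKH477 at a final 0.25 uM for 3 h in compound-treated CRE-bla HEK293T cells, seeded 18 h beforehand. Reporter activity was measured with LiveBLAzer B/G FRET substrate after 2 h at room temperature.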

[17] = target: Beta-2 adrenergic receptor (Homo sapiens) (UniProt P07550); test: Adrenergic beta2 receptor (ADRB2) small molecule antagonists, cell-based qHTS assay (AID 1963592); also: series mostly up to about 92 µM; nearly all actives have a fitted effect of over 50% in size
Outline: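 Assay format: CHO-ADRB2 cells, 18-20hr seeding at 37C/5% CO2, then compound plus 1nM isoproterenol agonist mix for 0.5hr RT. Homogeneous time-resolved fluorescence cAMP detection after 1hr, expressed as 665/615 nm ratio.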

[18] = target: D(2) dopamine receptor (Homo sapiens) (UniProt P14416); test: Dopamine D2 receptor (DRD2) small molecule agonists, cell-based qHTS assay (AID 1963594); also: nearly all actives have a fitted effect of over 35% in size
Outline: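 HEK293 cells stably expressing human DRD2, pre-treated with PDE inhibitor Ro20-1724 (0.1 mM final) and compound 10 min at room temperature, then stimulated with NKH477 (200nM […]) for 30 min. cAMP read by HTRF (665/620 nm).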

[19] = target: D(2) dopamine receptor (Homo sapiens) (UniProt P14416); test: Dopamine D2 receptor (DRD2) small molecule antagonists, cell-based qHTS assay (AID 1963595; active = well fitted inhibition curve with a large enough effect in the signal ratio in the repeat runs, with a control signal flat; the % refers to the signal ratio)
Outline: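 Antagonist mode in DRD2-HEK293 cells: after compound addition with 0.1 mM Ro20-1724, cells received quinpirole (12 nM) and NKH477 (200 nM) for 30 min at room temperature; HTRF cAMP read after 1 h detection.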

[20] = cAMP Responsive Elements (CRE) small molecule agonists, cell-based qHTS assay (AID 1963590)
Outline: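 Compound exposure lasted 3 h at 37 C/5% CO2 in CRE-bla HEK 293T cells grown in assay medium with 10% dialyzed FBS and 25 mM HEPES. Reporter signal came from LiveBLAzer B/G FRET substrate, 2 h, room temperature.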

Measured: Potency

Sequence of D(2) dopamine receptor (Homo sapiens) (P14416 whole entry, looked up): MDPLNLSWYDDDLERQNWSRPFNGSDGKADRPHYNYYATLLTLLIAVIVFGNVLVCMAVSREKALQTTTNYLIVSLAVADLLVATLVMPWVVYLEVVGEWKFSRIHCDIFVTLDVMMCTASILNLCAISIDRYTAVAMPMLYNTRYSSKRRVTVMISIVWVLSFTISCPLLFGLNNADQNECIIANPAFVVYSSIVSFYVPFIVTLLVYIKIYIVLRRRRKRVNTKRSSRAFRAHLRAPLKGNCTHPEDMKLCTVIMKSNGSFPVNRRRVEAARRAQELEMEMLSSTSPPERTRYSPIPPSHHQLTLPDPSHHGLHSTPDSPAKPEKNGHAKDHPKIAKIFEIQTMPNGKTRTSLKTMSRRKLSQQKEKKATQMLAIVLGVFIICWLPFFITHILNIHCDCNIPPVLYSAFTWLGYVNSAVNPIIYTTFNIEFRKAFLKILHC
Sequence of 5-hydroxytryptamine receptor 2A (Homo sapiens) (P28223 whole entry, looked up): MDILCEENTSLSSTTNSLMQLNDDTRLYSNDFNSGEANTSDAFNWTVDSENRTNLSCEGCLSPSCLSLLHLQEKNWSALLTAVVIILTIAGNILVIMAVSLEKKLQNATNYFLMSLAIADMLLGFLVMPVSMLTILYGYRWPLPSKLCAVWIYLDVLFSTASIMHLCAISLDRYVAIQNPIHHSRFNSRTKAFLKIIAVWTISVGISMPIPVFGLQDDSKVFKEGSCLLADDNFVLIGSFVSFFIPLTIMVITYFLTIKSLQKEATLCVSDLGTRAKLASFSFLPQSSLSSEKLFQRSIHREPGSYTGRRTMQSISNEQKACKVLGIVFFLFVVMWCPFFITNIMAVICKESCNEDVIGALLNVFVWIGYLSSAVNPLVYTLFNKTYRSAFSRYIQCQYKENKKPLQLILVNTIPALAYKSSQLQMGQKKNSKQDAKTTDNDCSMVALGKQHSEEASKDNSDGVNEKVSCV
Sequence of KiSS-1 receptor (Homo sapiens) (Q969F8 whole entry, looked up): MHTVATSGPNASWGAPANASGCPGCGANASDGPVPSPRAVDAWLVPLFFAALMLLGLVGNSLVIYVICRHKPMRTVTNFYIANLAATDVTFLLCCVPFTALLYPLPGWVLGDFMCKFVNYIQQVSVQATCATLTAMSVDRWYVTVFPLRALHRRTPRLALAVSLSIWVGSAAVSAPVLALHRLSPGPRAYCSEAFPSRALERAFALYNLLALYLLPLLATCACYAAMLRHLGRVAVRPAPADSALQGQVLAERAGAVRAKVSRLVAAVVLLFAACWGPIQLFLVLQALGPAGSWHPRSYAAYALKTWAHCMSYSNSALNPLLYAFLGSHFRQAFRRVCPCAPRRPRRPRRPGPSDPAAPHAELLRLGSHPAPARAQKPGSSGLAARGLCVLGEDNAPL
Sequence of Muscarinic acetylcholine receptor M1 (Homo sapiens) (P11229 whole entry, looked up): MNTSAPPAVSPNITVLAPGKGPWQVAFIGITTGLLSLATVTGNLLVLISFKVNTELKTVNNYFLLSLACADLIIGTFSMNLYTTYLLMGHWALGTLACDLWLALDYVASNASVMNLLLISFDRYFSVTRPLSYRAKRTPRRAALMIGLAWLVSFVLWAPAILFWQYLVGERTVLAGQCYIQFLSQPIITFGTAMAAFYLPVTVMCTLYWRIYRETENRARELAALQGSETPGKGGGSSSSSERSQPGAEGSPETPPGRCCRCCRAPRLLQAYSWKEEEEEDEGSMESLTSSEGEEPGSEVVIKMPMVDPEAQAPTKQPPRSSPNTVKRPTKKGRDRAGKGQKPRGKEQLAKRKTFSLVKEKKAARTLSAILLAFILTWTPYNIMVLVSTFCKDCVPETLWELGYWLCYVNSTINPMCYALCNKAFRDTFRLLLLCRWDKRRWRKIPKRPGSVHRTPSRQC
Sequence of Gonadotropin-releasing hormone receptor (Homo sapiens) (P30968 whole entry, looked up): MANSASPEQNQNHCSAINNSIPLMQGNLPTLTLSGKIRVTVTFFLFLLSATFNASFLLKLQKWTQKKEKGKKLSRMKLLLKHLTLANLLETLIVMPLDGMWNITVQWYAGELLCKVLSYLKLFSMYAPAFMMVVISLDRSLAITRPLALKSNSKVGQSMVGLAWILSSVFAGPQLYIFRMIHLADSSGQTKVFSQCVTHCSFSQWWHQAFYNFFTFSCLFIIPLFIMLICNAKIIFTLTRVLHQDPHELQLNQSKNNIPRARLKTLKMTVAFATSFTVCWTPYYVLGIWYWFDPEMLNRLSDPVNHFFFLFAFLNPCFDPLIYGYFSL
Sequence of Beta-2 adrenergic receptor (Homo sapiens) (P07550 whole entry, looked up): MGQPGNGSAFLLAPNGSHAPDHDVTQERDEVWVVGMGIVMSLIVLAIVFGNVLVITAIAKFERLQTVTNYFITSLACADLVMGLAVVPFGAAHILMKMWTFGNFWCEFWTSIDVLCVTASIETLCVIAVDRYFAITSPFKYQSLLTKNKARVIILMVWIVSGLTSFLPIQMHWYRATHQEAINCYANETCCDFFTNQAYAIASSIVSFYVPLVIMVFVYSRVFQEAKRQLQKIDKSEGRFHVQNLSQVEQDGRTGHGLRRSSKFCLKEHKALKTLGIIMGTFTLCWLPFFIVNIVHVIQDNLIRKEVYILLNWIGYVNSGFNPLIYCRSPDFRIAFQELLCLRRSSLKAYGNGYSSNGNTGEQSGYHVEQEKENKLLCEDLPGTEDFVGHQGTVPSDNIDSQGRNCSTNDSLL

COc1cnc(OC)n2nc(NS(=O)(=O)c3c(OCC(F)F)cccc3C(F)(F)F)nc12
not listed: [20]
inactive: all other assays above

CCOC(=O)c1ncn2c1CN(C)C(=O)c1c(I)cccc1-2
not listed: [13] | [16]
inactive: all other assays above

O=C(O)C(Br)CBr (stereo not drawn)
not listed: [16]
inactive: all other assays above

C[C@@H]1CC2=CC(=O)CC[C@@H]2[C@H]2CC[C@@]3(C)[C@@H](CC[C@]3(C)O)[C@@H]21
not listed: [16] | [20]
inactive: all other assays above

BrCBr
not listed: [18]
inactive: all other assays above

C=CCOC(C)=O
not listed: [16] | [20]
inactive: all other assays above

COC(N)=O
not listed: [16] | [19] | [20]
inactive: all other assays above
